Laboratory results reported in the supplement of paper PMC3898565.
± gives the uncertainty stated by the source.

tested on: U87; assay: cell viability relative to vehicle control; higher = less growth inhibition (less active); conditions: 10 µM; 72 h
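Also: viable cell number estimated from Alamar Blue fluorescence read at 560/90, part of a single-dose primary screen of an FDA-approved drug library.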

Structure (SMILES) | cell viability
CCOc1cc(N)c(Cl)cc1C(=O)NCC1CN(Cc2ccc(F)cc2)CCO1 (stereo not drawn) | 108 ± 1.4%
C=CC1=C(C(=O)O)N2C(=O)[C@@H](NC(=O)/C(=N\O)c3csc(N)n3)[C@H]2SC1 | 107 ± 1.5%
COc1cc(CNC(=O)CCCC/C=C/C(C)C)ccc1O [Capsaicin] | 109 ± 1.5%
O=C1Nc2ccccc2/C1=C1/Nc2ccccc2C1=O [indirubin] | 99.6 ± 1.4%
CC[C@@]1(O)C(=O)OCc2c1cc1n(c2=O)Cc2cc3c(CN(C)C)c(O)ccc3nc2-1 | 24.1 ± 2%
O=c1n(CCCN2CCN(c3cccc(Cl)c3)CC2)nc2ccccn12 | 101 ± 1.3%
OCc1cccnc1 | 108 ± 1.5%
C[C@H](CCC(=O)O)[C@H]1CC[C@H]2[C@@H]3C(=O)C[C@@H]4CC(=O)CC[C@]4(C)[C@H]3CC(=O)[C@]12C | 103.4 ± 0.82%
COc1cc(/C=C/c2ccc(O)cc2)cc(OC)c1 | 100.4 ± 0.43%
C=C1/C(=C\C=C2/CCC[C@]3(C)[C@@H]([C@H](C)/C=C/[C@@H](O)C4CC4)CC[C@@H]23)C[C@@H](O)C[C@@H]1O | 100 ± 1.4%
CCOC(=O)C1=C(C)NC(C)=C(C(=O)OCC)C1c1ccccc1/C=C/C(=O)OC(C)(C)C | 98.85 ± 0.96%
CO[C@@H]1[C@@H](O[C@@H]2O[C@H](C)[C@@H](O[C@H]3C[C@@](C)(O)[C@@H](OC(=O)CC(C)C)[C@H](C)O3)[C@H](N(C)C)[C@H]2O)[C@@H](CC=O)C[C@@H](C)[C@@H](O)/C=C/C=C/C[C@@H](C)OC(=O)C[C@H]1O | 102 ± 2.2%
CCN1CCN(c2cc3c(cc2F)c(=O)c(C(=O)O)cn3C2CC2)CC1 | 109 ± 1.3%
